Drawing on publication PMC11062922 (Nature Chemical Biology, 2023), this text covers potency estimated from few doses for 16 compounds.

Structures are written as SMILES.

The first assay concerns ACVR1B. Set-up: species or system human, MV4-11 + K-562 + COLO205 + SK-N-BE2 + OVCAR-8. Conditions: read-out: apparent Kd; compound concentrations:100 nM and 1000 nM (sheet 'Samples'); n = 1.
Consider `Nc1nc(-c2ccc(F)cc2)c(-c2ccc3ncccc3n2)s1` [GW785804X], for which the potency estimated from few doses was 0.0579 µM.
With `Nc1nc(-c2ccccn2)c(-c2ccnc3ccccc23)s1` [GW548057X], the potency estimated from few doses is 0.0762 µM.
Still for that read-out and setting: under `Cl.c1ccc(-c2nc3n(c2-c2ccc4c(c2)OCO4)CCC3)nc1` [SB-400868-A] stands 0.087 µM; under `Cl.Cl.Oc1cc(-c2nc(-c3ccccc3)[nH]c2-c2ccncc2)ccc1Cl.Oc1cc(-c2nc(-c3ccccc3)[nH]c2-c2ccncc2)ccc1Cl` [SB-386023-B], 0.968 µM; under `Cc1cccc(-c2nc(Nc3ccc4[nH]ncc4c3)c3ccccc3n2)n1` [GW857175X], 0.089 µM.
`c1ccc(-c2n[nH]cc2-c2ccnc3ccccc23)nc1` [GW271431X]: the potency estimated from few doses is 0.0188 µM.
As to `Cc1cccc(-c2nc(Nc3ccncc3)c3ccccc3n2)n1` [GW855857X], the potency estimated from few doses is 0.000502 µM.
Consider `COc1ccc2cc(-c3c(-c4ccncc4)nc(-c4ccc(S(C)(=O)=O)cc4C)n3C)ccc2c1` [SB-633825], for which the potency estimated from few doses was 0.686 µM.
Turning to `Cl.NC(=O)c1ccc(-c2nc(-c3ccccn3)c(-c3ccc4c(c3)OCO4)[nH]2)cc1` [SB-431542-A], the potency estimated from few doses is 1.14 µM.
In the case of `COc1ccccc1-c1cc(/C=C2\C(=O)Nc3ncc(Br)cc32)cc(Br)c1O` [GW442130X], the potency estimated from few doses was 0.646 µM.
Take `Cl.Cl.c1ccc(-c2cc3ccncc3cc2OC2CCNCC2)cc1.c1ccc(-c2cc3ccncc3cc2OC2CCNCC2)cc1` [GSK1122999D]: the potency estimated from few doses is 1.16 µM.
On to `COc1cccc(-n2ncc3c(N/N=C/c4ccncc4)ncnc32)c1` [GW784752X], for which the potency estimated from few doses was 0.725 µM.
`Cc1cc(Nc2nc(-c3cccc(C)n3)nc3ccccc23)ccn1` [GW872411X]: the potency estimated from few doses was 0.471 µM.
With `c1ccc(-c2n[nH]cc2-c2ccnc(-c3ccc(CNC4CCOCC4)cc3)c2)nc1` [GW709213X], the potency estimated from few doses is 0.0391 µM.
As to `CN(C(=O)c1ccc(-c2cc(-c3c[nH]nc3-c3ccccn3)ccn2)cc1)C1CCOCC1` [GW810083X], the potency estimated from few doses was 0.788 µM.
For the compound `N#Cc1ccc(-c2cc(-c3c[nH]nc3-c3ccccn3)ccn2)cc1` [GW693028X], the potency estimated from few doses was 0.872 µM.

Another assay has as its system ADCK3. Further details: species or system human, MV4-11 + K-562 + COLO205 + SK-N-BE2 + OVCAR-8. Conditions: read-out: apparent Kd; compound concentrations:100 nM and 1000 nM (sheet 'Samples'); n = 1.
On to `Cl.Cl.Oc1cc(-c2nc(-c3ccccc3)[nH]c2-c2ccncc2)ccc1Cl.Oc1cc(-c2nc(-c3ccccc3)[nH]c2-c2ccncc2)ccc1Cl` [SB-386023-B], for which the potency estimated from few doses was 0.373 µM.
Consider `COc1ccc2cc(-c3c(-c4ccncc4)nc(-c4ccc(S(C)(=O)=O)cc4C)n3C)ccc2c1` [SB-633825], for which the potency estimated from few doses is 0.803 µM.
As to `N#Cc1ccc(-c2cc(-c3c[nH]nc3-c3ccccn3)ccn2)cc1` [GW693028X], the potency estimated from few doses is 0.671 µM.

In a further assay the test system is CSNK1A1. Set-up: species or system human, MV4-11 + K-562 + COLO205 + SK-N-BE2 + OVCAR-8. Conditions: read-out: apparent Kd; compound concentrations:100 nM and 1000 nM (sheet 'Samples'); n = 1.
In the case of `Nc1nc(-c2ccccn2)c(-c2ccnc3ccccc23)s1` [GW548057X], the potency estimated from few doses was 0.893 µM.
Regarding `Cl.c1ccc(-c2nc3n(c2-c2ccc4c(c2)OCO4)CCC3)nc1` [SB-400868-A], the potency estimated from few doses was 0.369 µM.
Regarding `c1ccc(-c2n[nH]cc2-c2ccnc3ccccc23)nc1` [GW271431X], the potency estimated from few doses is 0.628 µM.
Consider `COc1ccccc1-c1cc(/C=C2\C(=O)Nc3ncc(Br)cc32)cc(Br)c1O` [GW442130X], for which the potency estimated from few doses was 1.78 µM.
As for `CN(C(=O)c1ccc(-c2cc(-c3c[nH]nc3-c3ccccn3)ccn2)cc1)C1CCOCC1` [GW810083X], the potency estimated from few doses is 2.39 µM.

The next assay relates to CSNK1D. Further details: species or system human, MV4-11 + K-562 + COLO205 + SK-N-BE2 + OVCAR-8. To be noted: read-out: apparent Kd; compound concentrations:100 nM and 1000 nM (sheet 'Samples'); n = 1.
Consider `Nc1nc(-c2ccccn2)c(-c2ccnc3ccccc23)s1` [GW548057X], for which the potency estimated from few doses was 1.8 µM.
Take `Cl.c1ccc(-c2nc3n(c2-c2ccc4c(c2)OCO4)CCC3)nc1` [SB-400868-A]: the potency estimated from few doses was 0.15 µM.
Regarding `c1ccc(-c2n[nH]cc2-c2ccnc3ccccc23)nc1` [GW271431X], the potency estimated from few doses was 0.398 µM.
For the compound `Cc1cccc(-c2nc(Nc3ccncc3)c3ccccc3n2)n1` [GW855857X], the potency estimated from few doses is 0.897 µM.
As for `Cc1cc(Nc2nc(-c3cccc(C)n3)nc3ccccc23)ccn1` [GW872411X], the potency estimated from few doses is 1.53 µM.
Consider `c1ccc(-c2n[nH]cc2-c2ccnc(-c3ccc(CNC4CCOCC4)cc3)c2)nc1` [GW709213X], for which the potency estimated from few doses was 1.5 µM.
Consider `CN(C(=O)c1ccc(-c2cc(-c3c[nH]nc3-c3ccccn3)ccn2)cc1)C1CCOCC1` [GW810083X], for which the potency estimated from few doses was 1.94 µM.

Another assay relates to CSNK1E. Further details: species or system human, MV4-11 + K-562 + COLO205 + SK-N-BE2 + OVCAR-8. Conditions: read-out: apparent Kd; compound concentrations:100 nM and 1000 nM (sheet 'Samples'); n = 1.
Turning to `Nc1nc(-c2ccc(F)cc2)c(-c2ccc3ncccc3n2)s1` [GW785804X], the potency estimated from few doses was 2.4 µM.
In the case of `Nc1nc(-c2ccccn2)c(-c2ccnc3ccccc23)s1` [GW548057X], the potency estimated from few doses was 2.1 µM.
On to `Cl.c1ccc(-c2nc3n(c2-c2ccc4c(c2)OCO4)CCC3)nc1` [SB-400868-A], for which the potency estimated from few doses was 0.262 µM.
Consider `c1ccc(-c2n[nH]cc2-c2ccnc3ccccc23)nc1` [GW271431X], for which the potency estimated from few doses is 0.712 µM.
Regarding `Cc1cccc(-c2nc(Nc3ccncc3)c3ccccc3n2)n1` [GW855857X], the potency estimated from few doses was 1.19 µM.
For `Cc1cc(Nc2nc(-c3cccc(C)n3)nc3ccccc23)ccn1` [GW872411X], the potency estimated from few doses is 1.7 µM.

A further assay relates to MAP2K1. Further details: species or system human, MV4-11 + K-562 + COLO205 + SK-N-BE2 + OVCAR-8. To be noted: read-out: apparent Kd; compound concentrations:100 nM and 1000 nM (sheet 'Samples'); n = 1.
Turning to `Nc1nc(-c2ccc(F)cc2)c(-c2ccc3ncccc3n2)s1` [GW785804X], the potency estimated from few doses was 1.91 µM.
Consider `COc1ccccc1-c1cc(/C=C2\C(=O)Nc3ncc(Br)cc32)cc(Br)c1O` [GW442130X], for which the potency estimated from few doses is 1.65 µM.
As to `Cc1cc(Nc2nc(-c3cccc(C)n3)nc3ccccc23)ccn1` [GW872411X], the potency estimated from few doses is 2.13 µM.
